This is part of a sample that, as a whole, favours compounds with a hit. Of some 83,000 tested, about 20% had one in any assay.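 Activity criterion: percent growth below 10, measured after cells in 96-well plates were exposed to a single compound concentration for 48 hours.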 Calls of active or inactive are those of the source.
Tests used:
Assay in all cases: NCI-60 one-dose screen, 48 h (100 = growth as untreated, 0 = no growth, -100 = all killed)
Conditions in all cases: 10 µM unless noted
SR leukemia = tested on: SR leukemia
RPMI-8226 leukemia = tested on: RPMI-8226 leukemia
OVCAR-8 ovarian = tested on: OVCAR-8 ovarian
OVCAR-5 ovarian = tested on: OVCAR-5 ovarian
OVCAR-4 ovarian = tested on: OVCAR-4 ovarian
SK-OV-3 ovarian = tested on: SK-OV-3 ovarian
OVCAR-3 ovarian = tested on: OVCAR-3 ovarian
HS 578T breast = tested on: HS 578T breast
NCI/ADR-RES ovarian = tested on: NCI/ADR-RES ovarian
IGROV1 ovarian = tested on: IGROV1 ovarian

Measured: growth

NC1(N)C=CC2=C(C=C1)C1(N)C3=C(C=CC(N)(N)C=C3)N2C2(N)C3=C(C=CC(N)(N)C=C3)N1C1=C2C=CC(N)(N)C=C1
inactive: SR leukemia 79.2% | RPMI-8226 leukemia 18.6% | OVCAR-8 ovarian 90.5% | OVCAR-5 ovarian 105% | OVCAR-4 ovarian 90.7% | SK-OV-3 ovarian 102% | OVCAR-3 ovarian 97.8% | HS 578T breast 81.6%

O=S(=O)(NCCNc1cc(-c2cn(-c3ccccc3)nc2-c2cccc(O)c2)ccn1)c1ccc(Br)cc1
inactive: RPMI-8226 leukemia 13% | OVCAR-8 ovarian 25% | OVCAR-5 ovarian 50% | OVCAR-4 ovarian 40.7% | SK-OV-3 ovarian 45.8% | OVCAR-3 ovarian 34.7% | HS 578T breast 24.8% | NCI/ADR-RES ovarian 25.5%
active: SR leukemia 5.3%

CCCC(=O)N1CCCCC1CC (stereo unspecified)
inactive: SR leukemia 102% | RPMI-8226 leukemia 95.7% | OVCAR-8 ovarian 95.3% | OVCAR-5 ovarian 87.5% | OVCAR-4 ovarian 102% | SK-OV-3 ovarian 111% | IGROV1 ovarian 120% | OVCAR-3 ovarian 105% | NCI/ADR-RES ovarian 115%

Cc1csc(-c2ccc3c(c2)COC3(CCCN(C)C)c2ccc(F)cc2)c1 (stereo unspecified)
active: SR leukemia -3.41% | RPMI-8226 leukemia -31.5% | SK-OV-3 ovarian -22.4%
inactive: OVCAR-8 ovarian 39% | OVCAR-5 ovarian 72.1% | OVCAR-4 ovarian 45.9% | OVCAR-3 ovarian 58.7% | HS 578T breast 47.7% | NCI/ADR-RES ovarian 78.6%

COc1ccc2[nH]c(-c3ccc(Cl)cc3)cc(=O)c2c1
inactive: SR leukemia 100% | RPMI-8226 leukemia 96.3% | OVCAR-8 ovarian 103% | OVCAR-5 ovarian 97.7% | OVCAR-4 ovarian 98.5% | SK-OV-3 ovarian 99.6% | OVCAR-3 ovarian 106% | HS 578T breast 99.7% | NCI/ADR-RES ovarian 102%

Cc1cc(C)c(NC(=O)c2sc3nc4c(cc3c2N)CCCC4)c(C)c1
active: SR leukemia 7.8%
inactive: RPMI-8226 leukemia 55.2% | OVCAR-8 ovarian 62.3% | OVCAR-5 ovarian 90.8% | OVCAR-4 ovarian 60.9% | SK-OV-3 ovarian 51.3% | OVCAR-3 ovarian 18.1% | HS 578T breast 46.2% | NCI/ADR-RES ovarian 18.4%

CCSc1sc(-c2ccc(C)cc2)nc1[P+](c1ccccc1)(c1ccccc1)c1ccccc1
active: SR leukemia -17.9% | RPMI-8226 leukemia -33.9% | OVCAR-8 ovarian 1.31% | OVCAR-4 ovarian -4.21% | SK-OV-3 ovarian -23.1% | OVCAR-3 ovarian -12.7% | HS 578T breast -3.68% | NCI/ADR-RES ovarian -5.4%
inactive: OVCAR-5 ovarian 18.3%

Cc1csc(Nc2nc(-c3ccc(Cl)cc3)nc(C(Cl)(Cl)Cl)n2)n1
inactive: SR leukemia 57% | RPMI-8226 leukemia 76.7% | OVCAR-8 ovarian 89.9% | OVCAR-5 ovarian 99% | OVCAR-4 ovarian 95.5% | SK-OV-3 ovarian 94.1% | IGROV1 ovarian 102% | OVCAR-3 ovarian 67% | HS 578T breast 101% | NCI/ADR-RES ovarian 91.3%

O=S(=O)(NCCNc1cc(-c2cn(-c3ccccc3)nc2-c2cccc(O)c2)ccn1)c1cccc(F)c1
inactive: SR leukemia 18.9% | RPMI-8226 leukemia 22.9% | OVCAR-8 ovarian 34.2% | OVCAR-5 ovarian 54.8% | OVCAR-4 ovarian 39.4% | SK-OV-3 ovarian 50.3% | OVCAR-3 ovarian 50.8% | HS 578T breast 37.6% | NCI/ADR-RES ovarian 33.1%

NC(=O)[C@@H]1CC2CCC1C2 (stereo partly specified)
inactive: SR leukemia 90.6% | RPMI-8226 leukemia 93.3% | OVCAR-8 ovarian 108% | OVCAR-5 ovarian 95% | OVCAR-4 ovarian 106% | SK-OV-3 ovarian 101% | IGROV1 ovarian 110% | OVCAR-3 ovarian 93.4% | NCI/ADR-RES ovarian 121%

O=[N+]([O-])c1cc(S(=O)(=O)c2ccc(F)c([N+](=O)[O-])c2)ccc1F
inactive: OVCAR-8 ovarian 80.9% | OVCAR-5 ovarian 122% | OVCAR-4 ovarian 112% | SK-OV-3 ovarian 117% | OVCAR-3 ovarian 101% | HS 578T breast 80.6% | NCI/ADR-RES ovarian 108%
active: SR leukemia 9.57% | RPMI-8226 leukemia 6.35%

CC1(C)C(=O)/C(=C\c2ccccn2)C[C@]2(C)[C@H]3CC[C@@H]4[C@@H](C(=O)/C=C/c5ccccn5)CC[C@@]4(C)[C@]3(C)CC[C@@H]12
inactive: OVCAR-8 ovarian 15.5% | SK-OV-3 ovarian 35.1% | HS 578T breast 15.1%
active: SR leukemia 3.7% | RPMI-8226 leukemia -5.71% | OVCAR-5 ovarian -21.7% | OVCAR-4 ovarian -1.54% | OVCAR-3 ovarian -69% | NCI/ADR-RES ovarian 0.68%

CC(=O)NC1=C(C#N)C(c2ccccc2Cl)c2c(ccc3ccccc23)O1 (stereo unspecified)
inactive: SR leukemia 37.1% | RPMI-8226 leukemia 55.5% | OVCAR-8 ovarian 82% | OVCAR-5 ovarian 86.3% | OVCAR-4 ovarian 88.8% | SK-OV-3 ovarian 85% | OVCAR-3 ovarian 41.2% | HS 578T breast 74.9% | NCI/ADR-RES ovarian 33.8%

C=C(C)[C@@H]1CC[C@]2(C)[C@H](CC=C3[C@@H]4CC(C)(C)CC[C@]4(C(=O)OC)CC[C@]32C)[C@@]1(C)CC/C(N)=N/O
active: SR leukemia 0.151% | NCI/ADR-RES ovarian -24.5%
inactive: RPMI-8226 leukemia 34.9% | OVCAR-8 ovarian 38.4% | OVCAR-5 ovarian 90.4% | OVCAR-4 ovarian 36.4% | SK-OV-3 ovarian 68% | OVCAR-3 ovarian 67.2% | HS 578T breast 72.4%

CN(C)c1ccc(N)c2ccccc12
active: OVCAR-3 ovarian -15.6%
inactive: SR leukemia 55% | RPMI-8226 leukemia 68.8% | OVCAR-8 ovarian 74.6% | OVCAR-5 ovarian 75.4% | OVCAR-4 ovarian 27.7% | SK-OV-3 ovarian 85.2% | IGROV1 ovarian 65.1% | NCI/ADR-RES ovarian 77.2%

Clc1ccc2c(NCCNc3nc(-c4ccccc4)cc(-c4ccccc4)n3)ccnc2c1
active: SR leukemia -19.4% | RPMI-8226 leukemia -34.4% | OVCAR-8 ovarian -70.6% | OVCAR-5 ovarian -79.7% | OVCAR-4 ovarian -66.4% | OVCAR-3 ovarian -85.6% | HS 578T breast -17.2% | NCI/ADR-RES ovarian -41.8%
inactive: SK-OV-3 ovarian 83.6%

O=C1C=Cc2ncccc2C1=O
inactive: SR leukemia 12.2% | RPMI-8226 leukemia 27.6% | OVCAR-8 ovarian 87.8% | OVCAR-5 ovarian 106% | OVCAR-4 ovarian 111% | SK-OV-3 ovarian 83.5% | IGROV1 ovarian 105% | OVCAR-3 ovarian 64.4% | NCI/ADR-RES ovarian 84%

COC(=O)[C@]12CC[C@@H](C)[C@H](C)[C@@H]1C1=CC[C@@H]3[C@@]4(C)C[C@@H](O)OC[C@](C)(C=O)C4C(=O)C[C@@]3(C)[C@]1(C)CC2 (stereo partly specified)
inactive: OVCAR-4 ovarian 18.5% | IGROV1 ovarian 14.7% | HS 578T breast 16.8% | NCI/ADR-RES ovarian 10.9%
active: SR leukemia -14.3% | RPMI-8226 leukemia -19.3% | OVCAR-8 ovarian -4.45% | OVCAR-5 ovarian -10.5% | SK-OV-3 ovarian -0.332% | OVCAR-3 ovarian -12%

Cn1cc(-c2csc(-c3cn(CCNC(=O)OC(C)(C)C)c4ccccc34)n2)c2cccnc21
inactive: SR leukemia 75.6% | RPMI-8226 leukemia 42.1% | OVCAR-8 ovarian 45% | OVCAR-5 ovarian 115% | OVCAR-4 ovarian 49.2% | SK-OV-3 ovarian 94.9% | OVCAR-3 ovarian 86.3% | HS 578T breast 82.1% | NCI/ADR-RES ovarian 56%

Cc1cc(N(CCCNc2ccnc3cc(Cl)ccc23)Cc2ccco2)nc(Cl)n1
inactive: SR leukemia 21.7% | RPMI-8226 leukemia 18.6% | OVCAR-8 ovarian 41.2% | OVCAR-5 ovarian 69.3% | OVCAR-4 ovarian 54.1% | SK-OV-3 ovarian 58.7% | OVCAR-3 ovarian 66.1% | HS 578T breast 75.4% | NCI/ADR-RES ovarian 45.7%

Nc1c2c(nc3ccc(Cl)cc13)CC(c1ccc(O)cc1)CC2=O (stereo unspecified)
inactive: SR leukemia 31.8% | RPMI-8226 leukemia 34.9% | OVCAR-8 ovarian 75.5% | OVCAR-5 ovarian 91.9% | OVCAR-4 ovarian 81.3% | SK-OV-3 ovarian 68.7% | OVCAR-3 ovarian 25.3% | HS 578T breast 46.1%

C/C(=N\Nc1cc(C)c2ccccc2n1)c1ccccn1
active: SR leukemia 1.94% | RPMI-8226 leukemia -24% | OVCAR-8 ovarian -23.3% | OVCAR-4 ovarian -8.85% | OVCAR-3 ovarian -0.251% | NCI/ADR-RES ovarian -8.13%
inactive: OVCAR-5 ovarian 20.6% | SK-OV-3 ovarian 22.3% | HS 578T breast 35.6%

Nc1c(C(=O)Nc2cccc(Cl)c2)sc2ncc(Cl)cc12
active: OVCAR-4 ovarian -4.92%
inactive: SR leukemia 66.3% | RPMI-8226 leukemia 75% | OVCAR-8 ovarian 81.9% | OVCAR-5 ovarian 88.8% | SK-OV-3 ovarian 81% | OVCAR-3 ovarian 71.4%

O=C1c2ccccc2C(=Cc2ccccc2)c2ccccc21
inactive: RPMI-8226 leukemia 22.4% | OVCAR-8 ovarian 21.6% | OVCAR-5 ovarian 43.3% | IGROV1 ovarian 40%
active: SR leukemia 8.17% | OVCAR-4 ovarian 6.28% | SK-OV-3 ovarian -3.56% | OVCAR-3 ovarian -36.5% | NCI/ADR-RES ovarian -64.4%

CC1(C)c2ccccc2C(=O)C1(Br)Cc1ccccc1 (stereo unspecified)
inactive: SR leukemia 53.5% | RPMI-8226 leukemia 46.8% | OVCAR-8 ovarian 93% | OVCAR-5 ovarian 73.7% | OVCAR-4 ovarian 63.6% | SK-OV-3 ovarian 110% | OVCAR-3 ovarian 65.4% | HS 578T breast 84.1% | NCI/ADR-RES ovarian 72.8%

Cn1c(=O)c2c(nc(Br)n2CC(=O)Nc2ccc(F)cc2)n(C)c1=O
inactive: SR leukemia 89.2% | RPMI-8226 leukemia 79.1% | OVCAR-8 ovarian 103% | OVCAR-5 ovarian 103% | OVCAR-4 ovarian 120% | SK-OV-3 ovarian 102% | OVCAR-3 ovarian 114% | HS 578T breast 100% | NCI/ADR-RES ovarian 102%

C/C(=N/NC(N)=S)C(=O)O
inactive: SR leukemia 90% | RPMI-8226 leukemia 75.2% | OVCAR-8 ovarian 71.2% | OVCAR-5 ovarian 91.1% | OVCAR-4 ovarian 85.5% | SK-OV-3 ovarian 107% | IGROV1 ovarian 56.7% | OVCAR-3 ovarian 77% | NCI/ADR-RES ovarian 65.3%
